Reference: the supplement of paper PMC11732987, “Enantioselective OTUD7B fragment discovery through chemoproteomics screening and high-throughput optimisation” (Communications Chemistry, 2025)

Columns and labels:
Experiment in all cases: log2 ratio of Biotin-Ahx-Ub-VS probe labelling (fragment/DMSO); higher = less target engagement (more negative = stronger competition), active = hit call of the paper (q ≤ 0.05, log2 ratio ≤ -1)
Conditions in all cases: compound concentration: 200 uM; treatment time: 3 h
[1] = target: USP34 (UniProt Q70CQ2)
USP34, sequence (Q70CQ2 whole entry, the tested form may be a part): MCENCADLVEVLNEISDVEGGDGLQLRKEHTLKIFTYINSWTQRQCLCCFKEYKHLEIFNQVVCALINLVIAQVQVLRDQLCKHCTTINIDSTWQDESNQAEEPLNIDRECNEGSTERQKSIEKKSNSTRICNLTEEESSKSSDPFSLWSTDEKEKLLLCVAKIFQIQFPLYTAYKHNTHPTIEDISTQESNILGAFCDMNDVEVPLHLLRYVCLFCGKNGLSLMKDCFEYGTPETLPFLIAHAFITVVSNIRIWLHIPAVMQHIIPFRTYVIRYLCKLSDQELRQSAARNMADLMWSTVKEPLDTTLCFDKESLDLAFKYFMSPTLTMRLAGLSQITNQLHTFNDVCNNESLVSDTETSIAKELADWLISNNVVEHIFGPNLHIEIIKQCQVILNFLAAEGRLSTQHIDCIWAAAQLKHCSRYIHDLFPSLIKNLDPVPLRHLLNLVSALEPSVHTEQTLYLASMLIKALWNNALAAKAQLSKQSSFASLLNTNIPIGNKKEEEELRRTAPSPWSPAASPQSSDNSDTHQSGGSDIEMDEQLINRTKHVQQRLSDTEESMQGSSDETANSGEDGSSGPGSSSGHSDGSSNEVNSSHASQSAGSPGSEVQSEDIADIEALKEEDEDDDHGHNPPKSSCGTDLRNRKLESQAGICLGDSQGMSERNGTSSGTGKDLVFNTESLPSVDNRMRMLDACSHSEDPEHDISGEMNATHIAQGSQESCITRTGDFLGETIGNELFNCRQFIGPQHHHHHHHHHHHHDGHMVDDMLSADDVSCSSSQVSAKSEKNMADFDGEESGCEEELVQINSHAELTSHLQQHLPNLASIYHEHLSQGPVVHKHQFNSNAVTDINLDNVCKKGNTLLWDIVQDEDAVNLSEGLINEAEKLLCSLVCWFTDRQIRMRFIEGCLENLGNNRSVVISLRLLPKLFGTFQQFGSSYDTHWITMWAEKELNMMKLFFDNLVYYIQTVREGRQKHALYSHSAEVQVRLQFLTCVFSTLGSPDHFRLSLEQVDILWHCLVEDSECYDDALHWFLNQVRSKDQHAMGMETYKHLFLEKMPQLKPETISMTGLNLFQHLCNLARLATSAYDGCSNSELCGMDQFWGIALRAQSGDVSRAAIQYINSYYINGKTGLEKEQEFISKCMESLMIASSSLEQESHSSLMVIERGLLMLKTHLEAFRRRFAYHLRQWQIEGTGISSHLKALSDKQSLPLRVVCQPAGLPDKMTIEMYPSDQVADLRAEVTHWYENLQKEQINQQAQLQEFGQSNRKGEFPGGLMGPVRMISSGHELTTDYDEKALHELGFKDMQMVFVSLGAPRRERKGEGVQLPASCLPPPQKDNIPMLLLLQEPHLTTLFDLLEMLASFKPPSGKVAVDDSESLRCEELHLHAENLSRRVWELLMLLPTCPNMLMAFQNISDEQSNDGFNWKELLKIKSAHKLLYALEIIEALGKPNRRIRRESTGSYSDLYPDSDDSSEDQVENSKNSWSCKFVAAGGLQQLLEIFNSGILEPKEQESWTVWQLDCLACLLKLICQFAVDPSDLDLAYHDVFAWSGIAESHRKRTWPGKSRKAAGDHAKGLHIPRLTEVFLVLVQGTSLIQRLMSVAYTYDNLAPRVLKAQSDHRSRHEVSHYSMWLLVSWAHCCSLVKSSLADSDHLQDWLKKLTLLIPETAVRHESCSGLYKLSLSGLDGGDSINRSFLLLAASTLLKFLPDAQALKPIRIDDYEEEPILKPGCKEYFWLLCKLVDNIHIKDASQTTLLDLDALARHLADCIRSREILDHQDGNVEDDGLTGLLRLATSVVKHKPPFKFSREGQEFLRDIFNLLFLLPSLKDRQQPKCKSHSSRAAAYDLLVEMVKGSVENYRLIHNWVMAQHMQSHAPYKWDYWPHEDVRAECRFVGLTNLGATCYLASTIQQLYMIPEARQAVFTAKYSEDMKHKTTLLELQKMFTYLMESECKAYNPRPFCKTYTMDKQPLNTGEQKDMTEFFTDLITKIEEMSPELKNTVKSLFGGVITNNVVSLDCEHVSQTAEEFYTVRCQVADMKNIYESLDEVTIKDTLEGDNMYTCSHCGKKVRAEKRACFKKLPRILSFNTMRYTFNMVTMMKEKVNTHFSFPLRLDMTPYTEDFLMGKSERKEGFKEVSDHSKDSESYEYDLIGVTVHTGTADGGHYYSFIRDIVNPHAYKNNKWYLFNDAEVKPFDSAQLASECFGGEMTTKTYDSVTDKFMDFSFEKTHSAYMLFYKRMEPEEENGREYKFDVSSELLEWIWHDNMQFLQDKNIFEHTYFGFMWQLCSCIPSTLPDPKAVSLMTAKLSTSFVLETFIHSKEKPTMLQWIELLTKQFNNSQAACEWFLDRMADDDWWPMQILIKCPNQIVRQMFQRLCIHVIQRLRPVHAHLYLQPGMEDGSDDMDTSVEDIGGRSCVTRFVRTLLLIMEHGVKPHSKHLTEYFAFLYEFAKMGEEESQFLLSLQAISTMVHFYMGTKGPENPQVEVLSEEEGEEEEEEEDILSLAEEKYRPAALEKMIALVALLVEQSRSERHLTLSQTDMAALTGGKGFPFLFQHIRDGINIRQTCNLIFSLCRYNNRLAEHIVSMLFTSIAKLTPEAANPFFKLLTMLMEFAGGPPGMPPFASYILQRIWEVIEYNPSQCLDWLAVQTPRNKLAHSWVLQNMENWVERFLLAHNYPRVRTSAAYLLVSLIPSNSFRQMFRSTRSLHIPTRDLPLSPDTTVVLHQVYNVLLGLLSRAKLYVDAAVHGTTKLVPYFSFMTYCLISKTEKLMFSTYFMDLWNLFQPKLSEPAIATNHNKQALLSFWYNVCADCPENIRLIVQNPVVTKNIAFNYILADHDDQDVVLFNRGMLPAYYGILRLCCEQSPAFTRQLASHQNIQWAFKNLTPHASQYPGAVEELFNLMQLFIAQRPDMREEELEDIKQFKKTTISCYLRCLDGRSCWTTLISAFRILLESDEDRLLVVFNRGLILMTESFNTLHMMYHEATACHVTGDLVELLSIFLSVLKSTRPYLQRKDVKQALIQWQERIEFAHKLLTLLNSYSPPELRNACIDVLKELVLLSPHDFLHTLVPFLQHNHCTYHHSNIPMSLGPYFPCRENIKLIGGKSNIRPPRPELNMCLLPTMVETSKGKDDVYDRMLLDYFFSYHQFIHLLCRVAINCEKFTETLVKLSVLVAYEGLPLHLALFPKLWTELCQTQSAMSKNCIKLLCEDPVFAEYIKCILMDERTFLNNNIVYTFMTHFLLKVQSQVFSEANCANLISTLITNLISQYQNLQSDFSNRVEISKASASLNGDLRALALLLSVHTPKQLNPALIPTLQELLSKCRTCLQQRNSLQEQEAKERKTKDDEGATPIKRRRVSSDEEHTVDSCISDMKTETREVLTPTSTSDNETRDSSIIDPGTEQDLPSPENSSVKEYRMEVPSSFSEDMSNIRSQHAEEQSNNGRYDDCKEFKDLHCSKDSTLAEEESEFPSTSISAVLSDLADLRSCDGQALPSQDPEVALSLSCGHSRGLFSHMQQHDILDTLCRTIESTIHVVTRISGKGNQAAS
Method in brief: (§1)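 Using Biotin-Ahx-Ub-VS at 0.5 µM final for 1 h, DUBs were labelled in HEK293T lysate (495 µg per sample) that had first been treated in triplicate with fragment at 200 µM or vehicle for 3 h. NeutrAvidin enrichment, LysC and trypsin digestion and diaPASEF LC-MS/MS followed. Spectronaut label-free quantities were global-median-normalised. Values are average log2 fragment/vehicle ratios by unpaired t-test, using proteins with ≥2 unique peptides.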

[2] = target: T1, USP36 (UniProt Q9P275)
T1 sequence (whole entry): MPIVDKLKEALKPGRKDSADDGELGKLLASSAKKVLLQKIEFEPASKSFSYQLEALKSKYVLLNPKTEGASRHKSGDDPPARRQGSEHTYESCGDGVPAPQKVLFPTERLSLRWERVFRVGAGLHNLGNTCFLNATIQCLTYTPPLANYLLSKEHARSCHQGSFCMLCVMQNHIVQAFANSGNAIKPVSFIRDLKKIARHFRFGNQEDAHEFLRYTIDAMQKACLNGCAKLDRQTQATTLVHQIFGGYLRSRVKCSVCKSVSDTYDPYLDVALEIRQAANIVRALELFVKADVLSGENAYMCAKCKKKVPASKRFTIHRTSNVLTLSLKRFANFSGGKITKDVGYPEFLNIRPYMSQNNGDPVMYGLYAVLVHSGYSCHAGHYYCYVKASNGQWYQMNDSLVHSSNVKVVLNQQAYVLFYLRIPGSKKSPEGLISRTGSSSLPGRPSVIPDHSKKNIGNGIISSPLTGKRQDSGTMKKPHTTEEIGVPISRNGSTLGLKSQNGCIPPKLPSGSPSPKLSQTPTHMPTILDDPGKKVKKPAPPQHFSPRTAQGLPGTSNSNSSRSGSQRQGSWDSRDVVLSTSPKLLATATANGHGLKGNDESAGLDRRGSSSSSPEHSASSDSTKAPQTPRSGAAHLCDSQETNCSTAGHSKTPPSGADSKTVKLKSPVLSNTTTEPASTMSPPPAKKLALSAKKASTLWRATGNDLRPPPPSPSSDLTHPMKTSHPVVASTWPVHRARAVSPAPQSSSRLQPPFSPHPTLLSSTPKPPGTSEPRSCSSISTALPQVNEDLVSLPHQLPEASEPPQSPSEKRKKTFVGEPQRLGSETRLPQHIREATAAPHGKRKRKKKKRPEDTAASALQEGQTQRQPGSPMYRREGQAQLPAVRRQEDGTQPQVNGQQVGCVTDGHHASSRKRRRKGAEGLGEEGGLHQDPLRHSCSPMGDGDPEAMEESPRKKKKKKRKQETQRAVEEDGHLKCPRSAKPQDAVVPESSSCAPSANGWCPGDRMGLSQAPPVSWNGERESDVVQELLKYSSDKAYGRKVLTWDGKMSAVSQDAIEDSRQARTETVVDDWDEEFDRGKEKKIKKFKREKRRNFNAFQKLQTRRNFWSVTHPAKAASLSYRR
Method in brief: as §1

[3] = target: T2, USP38 (UniProt Q8NB14)
T2 sequence (whole entry): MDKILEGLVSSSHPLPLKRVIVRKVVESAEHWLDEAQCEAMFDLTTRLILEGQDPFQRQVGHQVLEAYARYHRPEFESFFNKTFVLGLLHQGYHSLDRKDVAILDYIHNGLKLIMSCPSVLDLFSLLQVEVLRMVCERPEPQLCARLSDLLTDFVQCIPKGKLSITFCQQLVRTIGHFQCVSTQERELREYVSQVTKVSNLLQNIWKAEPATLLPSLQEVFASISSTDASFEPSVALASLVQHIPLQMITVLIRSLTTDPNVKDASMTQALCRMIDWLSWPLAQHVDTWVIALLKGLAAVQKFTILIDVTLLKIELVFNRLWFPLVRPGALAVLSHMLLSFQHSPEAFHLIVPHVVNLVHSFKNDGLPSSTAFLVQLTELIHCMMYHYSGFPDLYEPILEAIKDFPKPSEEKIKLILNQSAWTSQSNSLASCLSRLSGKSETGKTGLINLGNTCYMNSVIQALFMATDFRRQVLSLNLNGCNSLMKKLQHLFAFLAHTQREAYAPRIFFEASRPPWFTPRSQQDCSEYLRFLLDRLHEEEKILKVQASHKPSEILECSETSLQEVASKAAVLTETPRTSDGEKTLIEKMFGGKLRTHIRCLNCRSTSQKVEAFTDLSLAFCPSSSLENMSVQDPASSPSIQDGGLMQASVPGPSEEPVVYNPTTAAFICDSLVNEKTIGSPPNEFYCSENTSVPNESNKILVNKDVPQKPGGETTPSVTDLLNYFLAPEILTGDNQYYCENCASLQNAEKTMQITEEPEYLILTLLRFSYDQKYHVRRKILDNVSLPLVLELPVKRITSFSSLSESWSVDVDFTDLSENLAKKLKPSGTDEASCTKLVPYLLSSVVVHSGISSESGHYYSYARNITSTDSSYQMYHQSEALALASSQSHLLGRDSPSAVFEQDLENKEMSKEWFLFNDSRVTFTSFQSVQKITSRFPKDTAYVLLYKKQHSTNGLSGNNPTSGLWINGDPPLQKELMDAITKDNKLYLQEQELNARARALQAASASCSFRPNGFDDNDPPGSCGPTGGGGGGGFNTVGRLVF
Method in brief: as §1

[4] = target: T3, USP39 (UniProt Q53GS9)
T3 sequence (whole entry): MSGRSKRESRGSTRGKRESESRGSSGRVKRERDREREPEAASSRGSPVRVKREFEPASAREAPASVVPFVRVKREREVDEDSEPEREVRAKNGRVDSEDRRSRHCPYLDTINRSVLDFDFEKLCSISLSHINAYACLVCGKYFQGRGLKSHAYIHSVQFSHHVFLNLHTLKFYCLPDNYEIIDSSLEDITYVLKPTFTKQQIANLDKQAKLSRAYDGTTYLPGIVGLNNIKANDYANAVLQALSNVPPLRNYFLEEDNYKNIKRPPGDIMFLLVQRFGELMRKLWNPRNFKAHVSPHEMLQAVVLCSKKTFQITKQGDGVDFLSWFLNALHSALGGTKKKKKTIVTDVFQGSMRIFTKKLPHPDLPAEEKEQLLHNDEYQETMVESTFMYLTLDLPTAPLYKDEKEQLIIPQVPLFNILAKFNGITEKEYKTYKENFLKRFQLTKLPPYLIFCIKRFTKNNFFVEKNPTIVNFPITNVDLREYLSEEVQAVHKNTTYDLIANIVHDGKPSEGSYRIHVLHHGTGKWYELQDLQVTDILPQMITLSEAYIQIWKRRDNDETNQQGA
Method in brief: as §1

[5] = target: T4, USP4 (UniProt Q13107)
T4 sequence (whole entry): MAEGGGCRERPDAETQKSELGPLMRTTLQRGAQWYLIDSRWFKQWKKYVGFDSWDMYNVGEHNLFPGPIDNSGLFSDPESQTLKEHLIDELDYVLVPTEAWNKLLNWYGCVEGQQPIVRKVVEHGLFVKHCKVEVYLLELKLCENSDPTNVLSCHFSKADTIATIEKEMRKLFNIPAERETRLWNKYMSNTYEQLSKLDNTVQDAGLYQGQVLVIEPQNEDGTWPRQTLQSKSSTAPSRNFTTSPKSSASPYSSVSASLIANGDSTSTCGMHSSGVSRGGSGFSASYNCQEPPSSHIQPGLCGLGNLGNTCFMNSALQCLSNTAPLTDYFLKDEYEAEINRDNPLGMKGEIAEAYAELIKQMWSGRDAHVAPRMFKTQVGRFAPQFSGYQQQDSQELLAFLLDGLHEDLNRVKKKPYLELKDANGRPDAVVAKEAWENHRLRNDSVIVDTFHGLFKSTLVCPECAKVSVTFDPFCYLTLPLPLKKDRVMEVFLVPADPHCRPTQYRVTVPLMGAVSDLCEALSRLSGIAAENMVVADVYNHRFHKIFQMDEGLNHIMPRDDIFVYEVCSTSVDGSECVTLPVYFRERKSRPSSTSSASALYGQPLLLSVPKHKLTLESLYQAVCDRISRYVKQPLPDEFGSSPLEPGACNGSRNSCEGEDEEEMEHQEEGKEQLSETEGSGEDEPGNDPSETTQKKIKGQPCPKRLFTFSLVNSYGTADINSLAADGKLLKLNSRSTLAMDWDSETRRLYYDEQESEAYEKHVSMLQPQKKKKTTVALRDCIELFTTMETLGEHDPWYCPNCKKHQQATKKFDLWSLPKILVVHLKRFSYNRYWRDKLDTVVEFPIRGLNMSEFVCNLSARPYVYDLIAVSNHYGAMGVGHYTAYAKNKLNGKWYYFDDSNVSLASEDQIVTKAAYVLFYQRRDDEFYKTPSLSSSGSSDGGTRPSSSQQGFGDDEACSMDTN
Method in brief: as §1

Measured: log2 ratio of Biotin-Ahx-Ub-VS probe labelling

Cc1c(C#N)c(NC(=O)CCl)n(Cc2ccco2)c1C
inactive: [1] -0.304 | [2] -0.0578 | [3] -0.297 | [4] -0.162 | [5] -0.372
